Results as given in PubChem BioAssay.
The source made the active and inactive calls.

Legend:
Albumin (Bos taurus) = Albumin (Bos taurus) (UniProt P02769); assay: bovine serum albumin binders on microarray, profiling panel, artefact control for SMM control protein annotation, biochemical, small-molecule microarray, Alexa647 label, 635/667 nm fluorescence (AID 1118); details: BSA-A647 binding, fluorescence 635 nm, higher = more signal;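 note: score merges 667 nm emission intensity and signal-to-noise per printed compound spot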
[1] = small-molecule microarray binders of probe aXIP, primary screen, biochemical, NeuroSMM set, 635/667 nm fluorescence (AID 1119); details: higher = more signal, called active from +8 up or from −8 down;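 note: probe is the protein aXip251-270 applied at 1 µg/mL to compound-printed slides; binding of probe to printed compounds measured as 667 nm fluorescence plus signal to noise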
[2] = small-molecule binders of probe aNOTCH3, primary screen, biochemical, small-molecule microarray, 635/667 nm fluorescence (AID 1120); details: higher = more signal;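 note: probe is a biotin-tagged antibody raised against NOTCH3 rather than NOTCH3 protein; score merges spot fluorescence near 667 nm with spot signal to noise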
[3] = small-molecule binders of probe aNOTCH2, primary screen, biochemical, small-molecule microarray, 635/667 nm fluorescence (AID 1121); details: higher = more signal;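 note: score merges feature fluorescence read at 667 nm with its signal to noise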
[4] = target: Carbonic anhydrase 2 (Homo sapiens) (UniProt P00918); assay: CAII small-molecule binders, profiling panel, biochemical, small-molecule microarray, Alexa647-labelled CAII (AID 1122); details: CAII-A647 binding fluorescence, higher = more signal
[5] = COS7 lysate on small-molecule microarray, probe aHis, 635 nm (AID 1123); details: COS7 cell lysate, fluorescence, higher = more signal;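 note: z-score combines 667nm fluorescence intensity with signal-to-noise per printed compound spot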
[6] = compound binding in COS7 lysate, probe aLAP1, primary screen, cell lysate, small-molecule microarray (AID 1124); details: probe aLAP1, fluorescence, higher = more signal;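 note: lysate comes from COS7 cells expressing LAP1 and is applied at 0.3 µg/mL; score merges spot fluorescence near 667 nm with signal-to-noise over triplicate slides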
Sam68 (KHDRBS1) = assay: Sam68 small-molecule binders, primary screen, biochemical, small-molecule microarray, 635 nm fluorescence (AID 1125); details: small-molecule microarray binding, higher = more signal;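 note: score merges 667 nm channel intensity with signal to noise over triplicate slides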
[7] = tested on: Chordin-like protein 2 (CHRDL2); assay: CHRDL2 small-molecule binders, primary screen, biochemical, small-molecule microarray, 635 nm fluorescence (AID 1126); details: small-molecule microarray binding, fluorescence 635 nm; higher = more signal;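 note: printed compound slides probed with Chrdl2 protein at 4 µg/mL for 1 h at 4 C; score merges 667 nm emission intensity with signal to noise over three replicate slides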
[8] = target: Concanavalin-A (Canavalia ensiformis) (UniProt P02866); assay: ConA small-molecule binders, primary screen, artefact control for SMM control protein annotation, biochemical, small-molecule microarray, Alexa647 label, 635 nm (AID 1127); details: ConA-A647 binding fluorescence, higher = more signal;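 note: z combines 667 nm emission intensity with signal-to-noise across three replicate slides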
[9] = anti-His antibody binders, primary screen, artefact control for SMM control protein annotation, biochemical, small-molecule microarray, 635 nm fluorescence (AID 1128); details: anti-His Alexa647 antibody binding, higher = more signal;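 note: score merges feature fluorescence with signal-to-noise for each printed compound spot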
[10] = tested on: Human papillomavirus type 1a E7 protein (residues 1-88); assay: HPV1a E7 small-molecule binders, primary screen, biochemical, small-molecule microarray, residues 1-88, 635 nm (AID 1129); details: small-molecule microarray binding, fluorescence 635 nm; higher = more signal
[11] = target: Focal adhesion kinase 1 (Homo sapiens) (UniProt Q05397); assay: small-molecule microarray binders of FAK, primary screen, biochemical, 635/667 nm fluorescence, BSA, DTT (AID 1130); details: PTK2 binding, 635 nm fluorescence, higher = more signal;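 note: composite of spot emission at 667 nm and signal to noise over triplicate slides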
[12] = tested on: Fibrinogen (Alexa647-labelled); assay: fibrinogen binders on compound microarrays, profiling panel, artefact control for SMM control-protein annotation, biochemical, small-molecule microarray, 635/667 nm fluorescence (AID 1131); details: fibrinogen-A647 binding fluorescence, higher = more signal;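 note: z-score merges 667 nm fluorescence with per-spot signal-to-noise over triplicate slides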
[13] = target: Follistatin (Homo sapiens) (UniProt P19883); assay: follistatin binders on small-molecule microarrays, primary screen, biochemical, small-molecule microarray, 635/667 nm fluorescence (AID 1132); details: FST binding, 635 nm fluorescence, higher = more signal
[14] = target: Fibroblast growth factor 2 (Homo sapiens) (UniProt P09038); assay: FGF2 binders on small-molecule microarrays, primary screen, biochemical, small-molecule microarray, 635/667 nm fluorescence (AID 1133); details: small-molecule microarray binding, FGF2, fluorescence 635/667; higher = more signal
[15] = mitochondrial membrane potential change in A549 cells, profiling panel, cell-based, JC-1 fluorescence, basal, 24 h, 100 nL (AID 1138); details: higher = more signal;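 note: A549 lung adenocarcinoma cells under basal conditions with no added stimulus; test concentration not given here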
Lefty1 = Lefty1 binders on small-molecule microarrays, primary screen, biochemical, small-molecule microarray, 635/667 nm fluorescence (AID 1139); details: small-molecule microarray binding, fluorescence 635/667; higher = more signal
[16] = tested on: wheat germ agglutinin (Triticum aestivum), Alexa647-labelled; assay: wheat germ agglutinin binders on compound microarrays, profiling panel, artefact control for SMM control-protein annotation, biochemical, small-molecule microarray, 635/667 nm fluorescence (AID 1140); details: WGA-A647 binding, 635 nm fluorescence, higher = more signal;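 note: score merges 667 nm feature emission with signal to noise over triplicate slides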
[17] = target: Luciferin 4-monooxygenase (Photinus pyralis) (UniProt P08659); assay: firefly luciferase enzyme inhibitors, primary screen, biochemical, luminescence, purified enzyme, 2006 set (AID 1141); details: SteadyGlo luminescence, 30 min, higher = more signal, called active from +8 up or from −8 down;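 note: cell-free assay with purified firefly luciferase at 100 ng per well in PBS; test concentration not given here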
Luciferin 4-monooxygenase (Photinus pyralis), sequence (P08659 whole entry, looked up): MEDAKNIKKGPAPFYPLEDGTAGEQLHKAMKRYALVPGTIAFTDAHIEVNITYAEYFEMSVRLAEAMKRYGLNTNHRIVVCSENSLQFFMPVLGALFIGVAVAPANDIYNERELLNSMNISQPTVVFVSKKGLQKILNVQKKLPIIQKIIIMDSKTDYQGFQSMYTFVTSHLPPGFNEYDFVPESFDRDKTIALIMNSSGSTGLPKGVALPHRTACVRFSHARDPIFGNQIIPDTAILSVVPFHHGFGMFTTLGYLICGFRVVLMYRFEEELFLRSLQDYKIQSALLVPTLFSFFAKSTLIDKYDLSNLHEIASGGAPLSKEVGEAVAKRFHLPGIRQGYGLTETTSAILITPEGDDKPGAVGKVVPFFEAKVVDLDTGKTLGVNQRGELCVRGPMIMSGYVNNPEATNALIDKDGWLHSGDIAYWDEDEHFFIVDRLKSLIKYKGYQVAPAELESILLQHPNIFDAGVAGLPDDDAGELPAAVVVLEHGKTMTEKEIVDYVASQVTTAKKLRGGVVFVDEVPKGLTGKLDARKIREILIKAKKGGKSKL

Follistatin (Homo sapiens), sequence (P19883 whole entry, looked up): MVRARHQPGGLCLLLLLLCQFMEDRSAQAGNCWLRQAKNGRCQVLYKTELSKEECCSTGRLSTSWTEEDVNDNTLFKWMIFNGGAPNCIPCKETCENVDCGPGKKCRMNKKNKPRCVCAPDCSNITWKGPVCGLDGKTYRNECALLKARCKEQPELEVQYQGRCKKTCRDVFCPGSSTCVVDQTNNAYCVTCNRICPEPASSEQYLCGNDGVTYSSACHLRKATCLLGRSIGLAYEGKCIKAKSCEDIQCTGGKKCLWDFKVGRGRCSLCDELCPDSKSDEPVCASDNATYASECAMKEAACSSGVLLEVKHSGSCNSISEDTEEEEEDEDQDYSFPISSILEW
Albumin (Bos taurus), sequence (P02769 whole entry, looked up): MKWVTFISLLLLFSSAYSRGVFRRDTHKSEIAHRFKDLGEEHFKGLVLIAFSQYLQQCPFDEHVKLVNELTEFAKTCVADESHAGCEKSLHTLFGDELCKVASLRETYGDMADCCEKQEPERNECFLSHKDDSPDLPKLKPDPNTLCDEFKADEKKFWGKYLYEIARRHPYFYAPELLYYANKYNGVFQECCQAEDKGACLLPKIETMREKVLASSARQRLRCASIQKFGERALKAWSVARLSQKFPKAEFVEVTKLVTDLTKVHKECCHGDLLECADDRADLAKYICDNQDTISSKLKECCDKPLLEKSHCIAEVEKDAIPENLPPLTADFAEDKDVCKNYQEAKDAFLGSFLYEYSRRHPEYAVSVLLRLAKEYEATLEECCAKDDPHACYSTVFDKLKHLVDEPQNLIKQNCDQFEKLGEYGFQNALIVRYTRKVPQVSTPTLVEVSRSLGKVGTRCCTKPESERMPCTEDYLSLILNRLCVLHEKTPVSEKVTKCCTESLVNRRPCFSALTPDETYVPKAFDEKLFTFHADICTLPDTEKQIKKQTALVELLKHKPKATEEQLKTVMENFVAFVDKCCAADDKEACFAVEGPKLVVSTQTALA
Focal adhesion kinase 1 (Homo sapiens), sequence (Q05397 whole entry, looked up): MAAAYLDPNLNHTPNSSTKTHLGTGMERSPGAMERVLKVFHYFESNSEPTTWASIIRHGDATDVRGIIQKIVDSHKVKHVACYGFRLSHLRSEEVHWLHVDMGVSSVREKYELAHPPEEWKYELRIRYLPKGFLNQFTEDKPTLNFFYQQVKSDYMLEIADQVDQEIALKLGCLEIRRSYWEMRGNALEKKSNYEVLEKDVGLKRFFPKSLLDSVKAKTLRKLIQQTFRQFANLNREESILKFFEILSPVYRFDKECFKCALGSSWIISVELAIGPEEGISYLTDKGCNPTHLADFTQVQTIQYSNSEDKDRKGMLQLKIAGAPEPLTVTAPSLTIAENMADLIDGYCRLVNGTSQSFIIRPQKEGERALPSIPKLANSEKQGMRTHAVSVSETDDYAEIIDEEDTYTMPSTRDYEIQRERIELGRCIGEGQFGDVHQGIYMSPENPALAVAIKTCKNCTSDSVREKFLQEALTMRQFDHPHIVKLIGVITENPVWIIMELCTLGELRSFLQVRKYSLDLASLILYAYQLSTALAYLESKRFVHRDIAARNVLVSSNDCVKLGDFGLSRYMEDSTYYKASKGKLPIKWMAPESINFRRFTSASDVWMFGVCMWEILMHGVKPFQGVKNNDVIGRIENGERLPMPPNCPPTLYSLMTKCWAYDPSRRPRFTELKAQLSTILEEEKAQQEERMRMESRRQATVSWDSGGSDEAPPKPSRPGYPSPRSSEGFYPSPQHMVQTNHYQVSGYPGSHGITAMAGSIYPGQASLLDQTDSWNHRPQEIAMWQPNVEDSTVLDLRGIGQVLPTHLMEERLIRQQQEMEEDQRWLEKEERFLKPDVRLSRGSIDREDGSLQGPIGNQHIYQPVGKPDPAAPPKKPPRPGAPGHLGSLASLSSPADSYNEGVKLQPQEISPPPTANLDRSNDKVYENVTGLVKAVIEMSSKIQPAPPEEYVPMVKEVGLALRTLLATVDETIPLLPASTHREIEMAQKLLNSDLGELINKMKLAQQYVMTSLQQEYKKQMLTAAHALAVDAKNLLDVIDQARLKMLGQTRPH
Concanavalin-A (Canavalia ensiformis), sequence (P02866 whole entry, looked up): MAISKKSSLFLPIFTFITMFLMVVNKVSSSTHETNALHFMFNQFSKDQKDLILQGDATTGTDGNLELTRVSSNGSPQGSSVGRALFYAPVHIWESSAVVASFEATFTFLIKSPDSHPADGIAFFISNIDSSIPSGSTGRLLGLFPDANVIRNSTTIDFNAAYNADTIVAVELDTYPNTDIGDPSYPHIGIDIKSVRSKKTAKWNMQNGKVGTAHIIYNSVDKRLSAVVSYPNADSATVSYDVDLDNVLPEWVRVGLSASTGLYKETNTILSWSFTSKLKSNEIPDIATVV
Fibroblast growth factor 2 (Homo sapiens), sequence (P09038 whole entry, looked up): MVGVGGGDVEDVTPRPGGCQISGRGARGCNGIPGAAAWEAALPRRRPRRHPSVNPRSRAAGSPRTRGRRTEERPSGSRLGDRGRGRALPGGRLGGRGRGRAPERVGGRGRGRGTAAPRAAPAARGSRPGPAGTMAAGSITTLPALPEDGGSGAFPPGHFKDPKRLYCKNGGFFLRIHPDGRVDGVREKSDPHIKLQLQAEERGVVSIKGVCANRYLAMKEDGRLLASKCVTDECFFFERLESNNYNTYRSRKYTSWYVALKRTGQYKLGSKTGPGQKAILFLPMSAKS

Compound	composite z-score (Albumin (Bos taurus))	composite Z-score [1]	composite z-score [2]	composite z-score [3]	composite z-score [4]	composite z-score [5]	composite z-score [6]	composite z-score (Sam68 (KHDRBS1))	composite z-score [7]	composite z-score [8]	composite z-score [9]	composite z-score [10]	composite z-score [11]	composite z-score [12]	composite z-score [13]	composite z-score [14]	z-score [15]	composite z-score (Lefty1)	composite z-score [16]	z-score [17]
COc1ccc(C(=O)Nc2ccc(CN3C(=O)[C@]4(O[C@H](CCn5cc([C@H](O)c6ccccc6)nn5)[C@@H]([Si](C)(C)c5ccc(OC)cc5)[C@@H]4C)c4ccccc43)cc2)cc1	0.109	0.0958 (inactive)	0.0026	-0.132	0.52	0.891	-0.127	0.619	-0.313	-0.0974	-0.271	-0.303	-0.288	0.107	0.971	-0.224	0.496	0.444	0.849	-0.363 (inactive)
C[C@]12C(=O)N(CCCCCO)[C@@H]3C(=O)N(c4ccc(Cl)cc4)CC=CC31O[C@@H]1/C=C\CCCOC(=O)C12 (stereo not given in full)	0.153	0.312 (inactive)	-0.376	-0.14	-0.247	-0.947	-0.615	-0.698	-1.12	-1.02	-0.39	-0.711	-0.83	-1.47	-0.271	-1.27	0.428	-0.431	-1.31	-0.576 (inactive)
O=C1c2ccccc2[C@](Cc2ccccc2I)(C(=O)NCC(F)(F)F)[C@H](c2ccc(CO)cc2)N1Cc1ccccc1	0.684	0.341 (inactive)	-0.0183	-0.112	0.593	2.19	0.321	1.18	-0.213	1.11	0.0638	1.17	0.77	0.97	1.14	-0.0189	0.71	0.343	0.469	0.875 (inactive)
CCN(CC)c1ccc(N2CC=CC34O[C@@H]5/C=C\CCCOC(=O)C5[C@H]3C(=O)N(CCCCCO)[C@@H]4C2=O)cc1 (stereo not given in full)	0.567	0.226 (inactive)	-0.402	-0.198	0.342	-0.343	0.0397	-1.83	-1.2	-0.518	-0.617	-1.39	-0.722	-2.57	-0.785	-1.26	0.965	-0.758	-1.19	-0.918 (inactive)
COc1cc(NN2C(C(O)c3ccc(I)cc3)C=CC3C(=O)N(C)C(=O)C32)cc(OC)c1OC (stereo not given)	-0.166	0.466 (inactive)	0.163	0.0586	0.783	1.63	0.189	0.144	-0.946	0.0133	2.61	0.351	1.2	-0.472	-0.0712	-0.893	0.223	-0.595	0.701	-0.977 (inactive)
COC(=O)[C@@]1(Cc2ccc(F)cc2)[C@H]2c3cc(C(=O)N4CCCC4)n(Cc4ccccc4)c3C[C@H]2CN1C(=O)c1ccccc1	0.946	1.06 (inactive)	0.23	0.0291	0.793	2.25	0.65	0.253	-1.32	0.428	1.66	0.923	1.08	0.805	0.724	-0.481	-1.23	-0.0042	0.768	2.22 (inactive)
COC(=O)[C@@]1(Cc2ccc(OC)cc2)[C@H]2c3cc(C(=O)N(C)C)n(Cc4cc(C)n(C)n4)c3C[C@H]2CN1C(=O)c1ccccc1	0.19	0.638 (inactive)	0.166	0.0736	0.88	3.4	0.898	1.06	-0.285	-0.307	1.08	1.29	0.405	-0.842	-0.396	-0.233	-1.14	-0.0189	0.262	1.01 (inactive)
[N-]=[N+]=NCc1ccccc1C[C@@]1(C(=O)NCCN2CCOCC2)N=C(c2ccc(OCCCO)cc2)O[C@@H]1c1ccccc1CN=[N+]=[N-]	0.511	-0.0957 (inactive)	0.338	0.12	0.568	2.23	0.0232	1.31	0.139	1.06	2.12	1.21	0.366	0.973	1.45	0.672	1.08	0.785	0.59	-1.36 (inactive)
COc1ccc([Si](C)(C)[C@H]2[C@H](CCn3cc(CCO)nn3)O[C@@]3(C(=O)N(Cc4cccc(N5C(=O)c6cccc7cccc5c67)c4)c4ccccc43)[C@@H]2C)cc1	0.451	0.525 (inactive)	0.0311	-0.0974	0.584	0.791	1.65	1.22	0.438	1.11	0.246	1.05	0.124	0.497	0.958	0.691	-0.338	1.21	0.878	-1.54 (inactive)
COC(=O)C(CC#Cc1ccc2c(c1)[C@]1(C(=O)N2)[C@H](C(=O)N2CCc3cc(OC)c(OC)cc3C2)[C@H]2C(=O)O[C@H](c3ccccc3)[C@H](c3ccccc3)N2[C@@H]1c1ccc(OCCO)cc1)C(=O)OC	0.438	-0.715 (inactive)	0.239	-0.0664	0.413	2.17	0.969	1.31	0.506	0.942	1.47	1.19	0.344	0.99	1.01	1.71	-1.29	0.928	1.23	-1.9 (inactive)
CC(C)CN1C(=O)[C@@]2(Cc3ccccc31)c1ccccc1C(=O)N(Cc1ccccc1)[C@H]2c1ccc(CO)cc1	0.488	0.671 (inactive)	-0.197	-0.138	0.441	0.179	0.254	-1.72	-1.03	-0.616	-0.966	-1.28	-0.457	-0.492	-1.72	-0.776	-0.204	-0.78	0.145	-0.336 (inactive)
COC(=O)[C@@]1(Cc2ccc(F)cc2)[C@H]2c3cc(C(=O)N(C)C)n(Cc4ccc(C)c(F)c4F)c3C[C@H]2CN1C(=O)c1ccccc1	0.751	0.818 (inactive)	0.243	0.0742	0.713	3.15	-0.0137	1.07	-0.991	0.879	2.08	0.864	0.454	0.743	0.0662	-0.769	1.33	-0.413	0.854	0.0883 (inactive)
CCOC(=O)C[C@H]1[C@H](OC(=O)c2ccc(C(=O)c3ccccc3)cc2)[C@@H](NC(=O)C2CCCCC2)c2cc(OCCCO)ccc2N1C(=O)Cc1ccc(OC)cc1	0.442	0.442 (inactive)	0.18	0.208	0.106	0.954	1.04	0.693	0.386	0.312	0.027	0.785	0.494	0.441	0.432	0.0799	1.36	0.942	0.221	0.13 (inactive)
COC(=O)[C@@]1(Cc2ccc(OC)cc2)[C@H]2c3cc(C(=O)N4CCCC4)n(CCc4ccc(O)c(OC)c4)c3C[C@H]2CN1C(=O)c1ccccc1	0.952	0.683 (inactive)	0.23	0.12	0.742	2.28	0.191	-0.295	-0.508	0.173	0.772	0.23	0.717	0.219	-0.625	-0.46	-0.0583	-1.78	0.0523	0.551 (inactive)
COCCOC(=O)N1C(=O)[C@@]2(c3cc(C#CC4(O)CCCCCC4)ccc31)[C@H](C(=O)NC[C@H](O)c1ccccc1)[C@H]1C(=O)O[C@H](c3ccccc3)[C@H](c3ccccc3)N1[C@@H]2c1ccc(OCCO)cc1	0.067	0.244 (inactive)	-0.0328	-0.0995	0.495	1.23	0.217	1.3	0.223	1.13	0.726	1.21	0.444	0.95	0.822	0.94	-1.49	0.473	0.357	0.531 (inactive)
CN(C)CCCC[C@@H]1NC(=O)[C@H]2C[C@@H](C(=O)NCCCCCCNC(=O)CS)[C@@H](c3ccc(O)cc3)N2C1=O	0.468	-0.131 (inactive)	-0.159	-0.14	0.802	2.66	0.957	0.457	-0.0412	-0.263	0.135	0.0218	1.05	-0.934	1.32	0.804	-0.685	0.628	-0.149	0.78 (inactive)
C[C@@]1([C@@H](NC(=O)c2cccs2)c2ccc(-c3ccccc3)cc2)C[C@H]1C1CCCCC1	0.0881	0.0169 (inactive)	-0.0027	-0.343	0.786	3.02	-0.165	-0.307	-0.237	-0.419	-1.16	-0.678	0.429	-1.76	-0.27	-1.48	-0.255	-0.507	-1.45	1.44 (inactive)
O=C1C2C=CC(C(O)c3ccccn3)N(Nc3ccccc3)C2C(=O)N1c1ccccc1 (stereo not given)	1.03	0.959 (inactive)	-0.0026	-0.0995	0.824	0.696	-0.247	-0.419	-0.493	0.36	0.0213	0.0731	0.478	0.339	0.0784	-0.424	0.327	0.144	1.14	-1.08 (inactive)
